Bioassay records: PubChem, National Center for Advancing Translational Sciences (NCATS)
KB-V1 cytotox: qHTS assay for MDR1-selective chemotherapeutics: Primary screen using the drug-selected MDR subline cells KB-V1. 3.4% of 400,000 active. Potency, µM (doses to about 46.1 µM), most hits filed as cytotoxic. AID 1347076, 2019. KB-V1 MDR cells viability, CellTiter-Glo, 72 h; note: % is set by controls: 0 for no effect and ±100 for the full control effect; nearly all actives have a fitted effect of over 60% in size
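KB-V1 cells (P-gp-expressing MDR subline of KB-3-1) in phenol-red-free DMEM with 10% FBS were exposed to library compounds over a concentration series for 72 h at 37 degrees C. Viability read by CellTiter-Glo luminescence; concentration-effect curves fitted after normalization.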
PINK1 modulator: A Quantitative High throughput Screen to Identify Chemical Modulators of PINK1 Expression; Potency, µM (top dose mostly 76.6 µM), for the others: at the highest dose activation (PINK1 increase), actives largely listed as activators; PINK1 immunofluorescence, high-content cytometry, 24 h; 0.2% of 410,000 active; active = well fitted activation curve with a large enough effect; inconclusive = small, poorly fitted or top-dose-only effect; cell line not stated here; note: % of control where 0% means no effect; nearly all actives have a fitted effect of over 65% in size
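Stable cell line treated 24 h with compounds at 5 concentrations (CCCP controls), then fixed and immunostained for PINK1 plus nuclear and cell stains; PINK1 immunofluorescence quantified by laser-scanning microplate cytometry.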
SW480 rerep: A quantitative high throughput screen for small molecules that induce DNA re-replication in SW480 colon adenocarcinoma cells | SW480 DNA re-replication, Hoechst DNA content imaging, 48 h | Potency, µM (top dose mostly 46.1 µM), without a hit: top-dose re-replication activation, usual class: activators | 1.8% of 340,000 active; note: % of control where 0% means no effect; nearly all actives have a fitted effect of over 55% in size
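SW480 cells exposed to compounds for 48 hr at 37 C, 5% CO2, then Hoechst-stained 40 min. Nuclear DNA content imaged by fluorescence scanning (405 nm excitation, 500-530 nm emission); re-replication scored as increased high-intensity nuclei.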
KB-3-1 cytotox: qHTS assay for MDR1-selective chemotherapeutics: Primary screen using the parental adenocarcinoma cell KB-3-1 | 1.4% of 400,000 active | Potency, µM (titrated, usually from 46.1 µM), usual class: cytotoxic | AID 1347075, 2019 | KB-3-1 viability, CellTiter-Glo ATP luminescence, 72 h; note: % is set by controls: 0 for no effect and ±100 for the full control effect; nearly all actives have a fitted effect of over 60% in size
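KB-3-1 cells, DMEM (no phenol red) + 10% FBS; compound by pin transfer, 72 h, 37 °C. Readout: CellTiter-Glo luminescence after 10 min. Data normalized, curve-fitted.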
MCF10A rereplic: A quantitative high throughput screen for small molecules that induce DNA re-replication in MCF 10a normal breast cells; MCF 10A DNA re-replication, Hoechst nuclear intensity, 48 h; Potency, µM (series often up to 46.1 µM), for inactives: top-dose activity, positive = re-replication, most hits filed as activators; 2.9% of 350,000 active; note: % of control where 0% means no effect; nearly all actives have a fitted effect of over 50% in size
Active calls of the source: *; [ ] = another dose, or the depositor's remark. The list is not random: actives were taken first. Their share in the collection is about 6.7%. Unless noted, calls come from the whole dose curve; as a rule, active = well fitted curve in the direction sought with a large enough effect; inconclusive = small, poorly fitted or top-dose-only effect, or another doubt; inactive = no such curve, though single readings can be large; an effect the other way counts as inactive or inconclusive. Potency is the fitted concentration of half-maximal effect.

`O=c1cc(-c2ccccc2)[nH]n1-c1ccccc1` gave KB-V1 cytotox inactive, PINK1 modulator inconclusive, SW480 rerep inconclusive, KB-3-1 cytotox inactive and MCF10A rereplic inconclusive.
`COc1ccc(S(=O)(=O)N2CCOCC2)cc1NC(=O)CN1CCC(Cc2ccccc2)CC1` gave KB-V1 cytotox 12µM*, PINK1 modulator -2%, SW480 rerep inconclusive, KB-3-1 cytotox inactive and MCF10A rereplic inconclusive.
`CN(C(=O)CSc1nnc(-c2ccc(Cl)cc2)n1CC1CCCO1)C1CCS(=O)(=O)C1` (stereo not drawn) gave KB-V1 cytotox inactive, PINK1 modulator 1%, SW480 rerep -6%, KB-3-1 cytotox inactive and MCF10A rereplic 1%.
COc1cc2c(cc1OC)C(c1ccco1)CC(=O)N2 (stereo not drawn) was read as KB-V1 cytotox inactive, PINK1 modulator 1%, SW480 rerep -22%, KB-3-1 cytotox inactive and MCF10A rereplic -1%.
For CN(C1CCCCC1)S(=O)(=O)c1ccc(S(=O)(=O)N2CCCC2)cc1 the results were KB-V1 cytotox inconclusive, PINK1 modulator 1%[38.3 µM], SW480 rerep 1%, KB-3-1 cytotox inactive and MCF10A rereplic -2%.
`CCc1cccc(C)c1NC(=S)NCCc1c(C)[nH]c2ccc(C)cc12` gave KB-V1 cytotox inconclusive, PINK1 modulator inconclusive, SW480 rerep inconclusive, KB-3-1 cytotox inconclusive and MCF10A rereplic 10µM*.
O=C(O)CCC(=O)N1CCN(c2nc(-c3ccccc3)c3ccccc3n2)CC1 was read as KB-V1 cytotox inactive, PINK1 modulator 0%, SW480 rerep -5%, KB-3-1 cytotox inactive and MCF10A rereplic 21µM*.
Screening CC(=O)N=c1c(C#N)cc2c(=O)n3ccccc3nc2n1CCCOC(C)C returned KB-V1 cytotox inactive, PINK1 modulator 1%, SW480 rerep 16µM*, KB-3-1 cytotox inactive and MCF10A rereplic inconclusive.
`Cc1ccc(C#N)c(SCc2ccccc2[N+](=O)[O-])n1` gave KB-V1 cytotox inactive, PINK1 modulator 0%, SW480 rerep -8%, KB-3-1 cytotox inactive and MCF10A rereplic -7%.
For COc1ccc2ccccc2c1C1NC(=O)NC(C)=C1[N+](=O)[O-] (stereo not drawn) the results were KB-V1 cytotox inactive, PINK1 modulator 7%, SW480 rerep 3%, KB-3-1 cytotox inactive and MCF10A rereplic -3%.
Screening CN1CCN(c2ccccc2NC(=O)COc2ccc(Br)cc2)CC1 returned KB-V1 cytotox 21µM*, PINK1 modulator -5%[38.3 µM], SW480 rerep -11%, KB-3-1 cytotox inactive and MCF10A rereplic inconclusive.
For COCCNC(=O)C1(C)CCCN(C(=O)c2ccccc2F)C1 (stereo not drawn) the results were KB-V1 cytotox inactive, PINK1 modulator 1% and KB-3-1 cytotox inactive.
For O=CNc1ccc2c(c1)Cc1cc([N+](=O)[O-])ccc1-2 the results were KB-V1 cytotox inconclusive, PINK1 modulator -2%, SW480 rerep 3.3µM*, KB-3-1 cytotox 2.3µM* and MCF10A rereplic inconclusive.
Screening C[C@@H]1CN([C@H](C)CO)C(=O)CCCn2nncc2CO[C@H]1CN(C)S(=O)(=O)c1cccc(F)c1 returned KB-V1 cytotox inactive, PINK1 modulator 0% and KB-3-1 cytotox inactive.
Screening S=C(Nc1ccc(Cl)cc1)NC1CCCCC1 returned KB-V1 cytotox inactive, PINK1 modulator inconclusive, SW480 rerep -46%, KB-3-1 cytotox inactive and MCF10A rereplic -2%.
Screening CCN(CC)C(=O)[C@H]1C[C@H](CC(=O)NCC23CC4CC(CC(C4)C2)C3)C(=O)N2CCc3c([nH]c4ccc(Cl)cc34)[C@]12C returned KB-V1 cytotox inconclusive, PINK1 modulator inconclusive, SW480 rerep 15µM*, KB-3-1 cytotox inactive and MCF10A rereplic 3%.
O=C(CN1CCN(Cc2ccccc2Cl)C1=O)NCc1ccccc1Cl was read as KB-V1 cytotox inactive, PINK1 modulator 1% and KB-3-1 cytotox inactive.
For COc1ccc2[nH]c(=O)c(C(c3nnnn3C(C)(C)C)N(Cc3ccco3)CC3CCCO3)cc2c1 (stereo not drawn) the results were KB-V1 cytotox inactive, PINK1 modulator 2%[38.3 µM], SW480 rerep 7.3µM*, KB-3-1 cytotox inactive and MCF10A rereplic 25%.
`Cc1ccc(Cl)cc1N1CCN(CCCNC(=O)C2COc3ccccc3C2)CC1` (stereo not drawn) gave KB-V1 cytotox inactive, PINK1 modulator 0% and KB-3-1 cytotox 21µM*.
CNC(=O)C[C@H]1C(=O)N(c2ccccc2)C[C@@H]1CSC was read as KB-V1 cytotox inactive, PINK1 modulator 0% and KB-3-1 cytotox inactive.
`CCCCNC(=O)Cn1c(=O)c2c(ncn2CC)n(Cc2ccccc2)c1=O` gave KB-V1 cytotox inactive, PINK1 modulator 1%, SW480 rerep 1%, KB-3-1 cytotox inactive and MCF10A rereplic -1%.
`CCCCN1C(=O)C(CC(=O)NC2CCCC2)CC(C(=O)N2CCOCC2)=C1C` (stereo not drawn) gave KB-V1 cytotox inactive, PINK1 modulator 2% and KB-3-1 cytotox inactive.
For CN1CCc2c(OCC(=O)N3CCC(Cc4ccccc4)CC3)cccc2C1=O the results were KB-V1 cytotox inconclusive, PINK1 modulator 0%, SW480 rerep -2%, KB-3-1 cytotox 18µM* and MCF10A rereplic 19%.
Screening Cc1cccc(C)c1-n1nnnc1C(c1ccnc2ccccc12)N1CCN(C(=O)OC(C)(C)C)CC1 (stereo not drawn) returned KB-V1 cytotox inconclusive, PINK1 modulator 2% and KB-3-1 cytotox inactive.
`Cc1cccc(-n2ncc3c(N)ncnc32)c1` gave KB-V1 cytotox 8.2µM*, PINK1 modulator -2%, SW480 rerep 1%, KB-3-1 cytotox inconclusive and MCF10A rereplic -2%.
`CCOC(=O)N1CCC(n2c(SCC(=O)NCCC3=CCCCC3)nc3ccccc3c2=O)CC1` gave KB-V1 cytotox 8.2µM*, PINK1 modulator -1%[38.3 µM], SW480 rerep inconclusive, KB-3-1 cytotox inconclusive and MCF10A rereplic 26µM*.
For COc1ccc(C(=O)c2oc3nc(C)cc(C)c3c2N)cc1 the results were KB-V1 cytotox inconclusive, PINK1 modulator 0%, SW480 rerep 16%, KB-3-1 cytotox inactive and MCF10A rereplic 15%.
`COc1cc(/C=N/NC(=S)Nc2cccc(Cl)c2C)ccc1OCC(=O)N1CC(C)OC(C)C1` (stereo not drawn) gave KB-V1 cytotox 4.6µM*, PINK1 modulator 2%, SW480 rerep 3%, KB-3-1 cytotox inactive and MCF10A rereplic 2%.
